# Results: PubChem BioAssay (EPA / NIEHS)
# Records with an inconclusive call do not appear. The source made the active and inactive calls. The calls were made as follows, unless noted: active = hit-call score of the fitted dose curve at least 0.9, where 1 is the maximum; inactive = score below 0.9.
# Key:
# [1] = target: Paired box protein Pax-6 (Homo sapiens) (UniProt P26367); experiment: ATG_Pax6_CIS: Attagene CIS-FACTORIAL HepG2 Assay for human Paired Box 6 (PAX6) (AID 2282956); settings: HepG2 CIS-FACTORIAL PAX6 reporter transcription, RNA readout; actives raise or lower the signal
# Summary of the method: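 Values derive from bidirectional curve fitting of reporter mRNA signal relative to DMSO. HepG2 cells bearing transfected cis-regulated MRTUs were exposed for 24 h; transcripts were read by RT-PCR and capillary electrophoresis.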
# [2] = ATG_PXRE_CIS: Attagene CIS-FACTORIAL HepG2 Assay for human Pregnane X Receptor Element (PXRE) (AID 2282957); settings: HepG2 Attagene CIS-FACTORIAL PXRE reporter, mRNA; actives raise or lower the signal
# Summary of the method: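 Bidirectional activity, baselined to DMSO, derived from reporter mRNA fluorescence (RT-PCR plus capillary electrophoresis) in HepG2 cells bearing cis-promoter reporter units, 24 h exposure.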
# [3] = ATG_RORE_CIS: Attagene CIS-FACTORIAL HepG2 Assay for human RAR-related Orphan Receptor Element (RORE) (AID 2282959); settings: HepG2 Attagene cis-factorial RORE reporter, mRNA; actives raise or lower the signal
# Summary of the method: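 Readout: fluorescent reporter mRNA by RT-PCR plus capillary electrophoresis, 24 h after dosing transfected HepG2 cells. Endogenous transcription factor activity on a cis promoter element is measured. Gain or loss of signal fitted against DMSO.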
# [4] = ATG_Sox_CIS: Attagene CIS-FACTORIAL HepG2 Assay for human SRY-box transcription factor (SOX) (AID 2282960); settings: HepG2 Attagene cis-factorial SOX reporter, mRNA; actives raise or lower the signal
# Summary of the method: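 Read-out: fluorescent RT-PCR products of SOX1-linked reporter transcripts resolved by capillary electrophoresis, fitted bidirectionally against DMSO. Transiently transfected HepG2 cells, 24 h after chemical exposure, endogenous transcription factor activity.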
# [5] = ATG_SREBP_CIS: Attagene CIS-FACTORIAL HepG2 Assay for human Sterol Regulatory Element Binding (SREBP) (AID 2282962); settings: HepG2 Attagene cis-factorial SREBP reporter, mRNA; actives raise or lower the signal
# Summary of the method: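 Values derive from bidirectional curve fitting with DMSO as baseline. The underlying measurement is reporter mRNA from cis-element-regulated units in transiently transfected HepG2, quantified by RT-PCR and capillary electrophoresis after 24 h exposure.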
# [6] = target: Signal transducer and activator of transcription 3 (Homo sapiens) (UniProt P40763); experiment: ATG_STAT3_CIS: Attagene CIS-FACTORIAL HepG2 Assay for human Signal Transducer and Activator of Transcription 3 (STAT3) (AID 2282963); settings: HepG2, Attagene cis-factorial STAT3 reporter transcription; actives raise or lower the signal
# Summary of the method: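 Cis-factorial format: endogenous transcription factors in HepG2 drive transfected reporter units. After 24 h treatment, reporter RNA was reverse-transcribed, amplified, FAM-labelled and HpaI-digested before CE analysis; activity scored in both directions against DMSO.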
# [7] = ATG_TA_CIS: Attagene CIS-FACTORIAL HepG2 Assay for human TA Basal Promoter (AID 2282964); settings: HepG2 Attagene CIS-factorial TA basal promoter reporter; actives raise or lower the signal
# Summary of the method: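 Transfected HepG2, 24 h compound exposure; RNA → RT-PCR → FAM primer extension → HpaI cut → CE fluorescence. Gain/loss-of-signal fitted against DMSO negative control. Background-control readout.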
# [8] = ATG_TCF_b_cat_CIS: Attagene CIS-FACTORIAL HepG2 Assay for human T-Cell-Factor with beta-catenin (TCF/b-cat) (AID 2282965); settings: HepG2 TCF/beta-catenin cis-reporter transcription, actives raise or lower the signal
# Summary of the method: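 Endogenous TCF/LEF activity read as reporter transcript level via RT-PCR and capillary electrophoresis fluorescence in transfected HepG2, 24 h exposure; gain or loss of signal fitted against DMSO controls.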
# [9] = ATG_TAL_CIS: Attagene CIS-FACTORIAL HepG2 Assay for human TAL Basal Promoter (AID 2282966); settings: HepG2 Attagene cis-factorial TAL promoter reporter; actives raise or lower the signal;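 also: background control endpoint measuring basal TAL promoter reporter mRNA not a specific factor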
# Summary of the method: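 Human hepatoma HepG2 cells, transfected with promoter-regulated reporter units, were treated 24 h. Reporter transcript levels, measured through RT-PCR and capillary electrophoresis, were fitted for gain or loss relative to DMSO.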
# [10] = ATG_TGFb_CIS: Attagene CIS-FACTORIAL HepG2 Assay for human Transforming Growth Factor (TGF) (AID 2282967); settings: HepG2 Attagene CIS TGFb reporter, mRNA transcription; actives raise or lower the signal
# Summary of the method: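 Readout: fluorescently labeled reporter cDNA fragments resolved by capillary electrophoresis after RT-PCR. Transfected HepG2 cells dosed for 24 h; endogenous TF activity at TGFB1-linked cis element; gain or loss fitted relative to DMSO.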
# [11] = target: Estrogen receptor (Homo sapiens) (UniProt P03372); experiment: ATG_ERa_TRANS: Attagene TRANS-FACTORIAL HepG2 Assay for human Estrogen Receptor alpha (ERa) (AID 2282970; active = hit-call score of the fitted dose curve at least 0.9, where 1 is the maximum); settings: HepG2 Attagene TRANS ERa GAL4 reporter, mRNA
# Summary of the method: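 Signal derives from fluorescence of labelled reporter PCR fragments separated by capillary electrophoresis. HepG2 cells transiently carrying multiple GAL4-UAS reporter units were treated 24 hours, and induction above DMSO baseline was fitted as activity.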
# [12] = target: X-box-binding protein 1 (Homo sapiens) (UniProt P17861); experiment: ATG_Xbp1_CIS: Attagene CIS-FACTORIAL HepG2 Assay for human X-box Binding Protein 1 (XBP1) (AID 2282972); settings: HepG2 XBP1 cis-element reporter, Attagene multiplex; actives raise or lower the signal
# Summary of the method: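 Human hepatoma HepG2, cis-element reporter system, 24 h treatment; mRNA quantified by RT-PCR/CE fluorescence; fit relative to DMSO.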
# [13] = ATG_M_19_TRANS: Attagene TRANS-FACTORIAL HepG2 Assay for M19 Transcription Factor (Internal Marker) (AID 2282974; active = hit-call score of the fitted dose curve at least 0.9, where 1 is the maximum); settings: HepG2 Attagene TRANS-FACTORIAL M19 internal marker reporter
# Summary of the method: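 24 h chemical exposure of transiently transfected HepG2 (MRTU library). RNA → oligo(dT) RT → PCR → 6-FAM labelling → HpaI cut → CE fluorescence. Positive-direction fit vs DMSO baseline; background internal-marker readout.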
# [14] = ATG_GAL4_TRANS: Attagene TRANS-FACTORIAL HepG2 Assay for GAL4 (Internal Marker) (AID 2282976; active = hit-call score of the fitted dose curve at least 0.9, where 1 is the maximum); settings: HepG2 Attagene TRANS GAL4 internal marker reporter
# Summary of the method: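 Liver HepG2 line bearing multiplexed GAL4-UAS reporter constructs; 24 h chemical treatment. Transcripts were quantified as fluorescent fragments on capillary electrophoresis after RT-PCR and HpaI cut, with activity fitted upward from DMSO.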
# [15] = target: Transcription factor Sp1 (Homo sapiens) (UniProt P08047); experiment: ATG_Sp1_CIS: Attagene CIS-FACTORIAL HepG2 Assay for human Specificity Protein 1 (Sp1) (AID 2282961); settings: HepG2 Sp1 cis-reporter transcription, actives raise or lower the signal
# Summary of the method: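 Read-out: fluorescence of 6-FAM-labeled, HpaI-digested RT-PCR products separated by capillary electrophoresis. HepG2 cells carried transfected cis-element reporter units and were exposed to chemicals for 24 h; gain or loss of signal fitted relative to DMSO.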
# [16] = target: Nuclear receptor subfamily 1 group I member 3 (Homo sapiens) (UniProt Q14994); experiment: ATG_CAR_TRANS: Attagene TRANS-FACTORIAL HepG2 Assay for human Constitutive Androstane Receptor (CAR) (AID 2282969; active = hit-call score of the fitted dose curve at least 0.9, where 1 is the maximum;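 also: activators raise reporter mRNA above DMSO so AC50 marks induction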); settings: HepG2 Attagene TRANS-FACTORIAL CAR reporter
# Summary of the method: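 Signal is reporter mRNA induction relative to DMSO, measured 24 h after dosing by RT-PCR with fluorescent primer extension and capillary electrophoresis. Human HepG2 liver cells carried transiently transfected chimeric NR-Gal4/GAL4-UAS reporter constructs.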
# [17] = target: Estrogen-related receptor gamma (Homo sapiens) (UniProt P62508); experiment: ATG_ERRg_TRANS: Attagene TRANS-FACTORIAL HepG2 Assay for human Estrogen-Related Receptor gamma (ERRg) (AID 2282977; active = hit-call score of the fitted dose curve at least 0.9, where 1 is the maximum;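 also: hits increase reporter signal over DMSO so potencies reflect activators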); settings: HepG2 Attagene TRANS reporter, ERRg transactivation
# Summary of the method: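 Readout: fluorescent reporter-mRNA fragments resolved by capillary electrophoresis after RT-PCR and HpaI cut. Cells: transiently transfected HepG2 carrying GAL4-UAS reporters driven by exogenous NR-Gal4 chimeras, dosed 24 h. Activity fitted upward relative to DMSO baseline.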
# [18] = ATG_PPRE_CIS: Attagene CIS-FACTORIAL HepG2 Assay for human Peroxisome Proliferator-activated Response Element (PPRE) (AID 2282958); settings: HepG2 PPRE cis-element reporter, Attagene transcription factor profiling; actives raise or lower the signal
# Summary of the method: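 Read-out: fluorescent reporter mRNA fragments resolved by capillary electrophoresis after RT-PCR. HepG2 cells carried transiently transfected PPRE-driven cis reporter constructs and were dosed for 24 h; gain or loss of signal fitted relative to DMSO.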
# [19] = ATG_VDRE_CIS: Attagene CIS-FACTORIAL HepG2 Assay for human Vitamin D Receptor Element (VDRE) (AID 2282968); settings: HepG2 VDRE cis-reporter transcription, actives raise or lower the signal
# Summary of the method: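 Measures endogenous factor activity through cis-element-driven reporter transcripts in transiently transfected HepG2. Cells are treated 24 h; reporter mRNA is quantified by RT-PCR and capillary electrophoresis; fitting is bidirectional.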
# Chain of X-box-binding protein 1 (Homo sapiens) (P17861 whole entry, looked up): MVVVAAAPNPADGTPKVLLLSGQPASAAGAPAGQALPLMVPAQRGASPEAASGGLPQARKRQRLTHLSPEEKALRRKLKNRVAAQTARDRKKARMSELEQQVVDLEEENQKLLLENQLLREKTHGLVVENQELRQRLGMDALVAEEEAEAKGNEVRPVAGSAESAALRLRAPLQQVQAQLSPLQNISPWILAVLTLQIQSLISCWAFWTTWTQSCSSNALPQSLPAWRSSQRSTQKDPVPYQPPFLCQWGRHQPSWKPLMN
# Chain of Estrogen receptor (Homo sapiens) (P03372 whole entry, looked up, the tested form may be a part): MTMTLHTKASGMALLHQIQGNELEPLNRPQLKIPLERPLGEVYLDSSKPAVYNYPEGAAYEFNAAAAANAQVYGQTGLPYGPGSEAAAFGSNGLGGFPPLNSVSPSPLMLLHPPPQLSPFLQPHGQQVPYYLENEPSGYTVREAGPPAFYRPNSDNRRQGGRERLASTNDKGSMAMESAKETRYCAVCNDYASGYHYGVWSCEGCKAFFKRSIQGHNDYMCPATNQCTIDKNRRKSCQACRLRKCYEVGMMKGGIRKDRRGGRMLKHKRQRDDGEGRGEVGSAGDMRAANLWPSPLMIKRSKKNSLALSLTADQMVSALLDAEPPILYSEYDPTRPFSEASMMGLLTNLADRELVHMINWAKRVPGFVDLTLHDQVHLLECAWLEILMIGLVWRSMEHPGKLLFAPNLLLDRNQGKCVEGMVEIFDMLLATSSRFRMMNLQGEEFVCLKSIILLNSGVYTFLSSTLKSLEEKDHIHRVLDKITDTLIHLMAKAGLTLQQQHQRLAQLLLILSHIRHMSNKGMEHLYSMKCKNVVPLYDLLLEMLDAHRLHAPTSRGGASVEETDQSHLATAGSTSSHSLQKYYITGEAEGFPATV
# Chain of Signal transducer and activator of transcription 3 (Homo sapiens) (P40763 whole entry, looked up): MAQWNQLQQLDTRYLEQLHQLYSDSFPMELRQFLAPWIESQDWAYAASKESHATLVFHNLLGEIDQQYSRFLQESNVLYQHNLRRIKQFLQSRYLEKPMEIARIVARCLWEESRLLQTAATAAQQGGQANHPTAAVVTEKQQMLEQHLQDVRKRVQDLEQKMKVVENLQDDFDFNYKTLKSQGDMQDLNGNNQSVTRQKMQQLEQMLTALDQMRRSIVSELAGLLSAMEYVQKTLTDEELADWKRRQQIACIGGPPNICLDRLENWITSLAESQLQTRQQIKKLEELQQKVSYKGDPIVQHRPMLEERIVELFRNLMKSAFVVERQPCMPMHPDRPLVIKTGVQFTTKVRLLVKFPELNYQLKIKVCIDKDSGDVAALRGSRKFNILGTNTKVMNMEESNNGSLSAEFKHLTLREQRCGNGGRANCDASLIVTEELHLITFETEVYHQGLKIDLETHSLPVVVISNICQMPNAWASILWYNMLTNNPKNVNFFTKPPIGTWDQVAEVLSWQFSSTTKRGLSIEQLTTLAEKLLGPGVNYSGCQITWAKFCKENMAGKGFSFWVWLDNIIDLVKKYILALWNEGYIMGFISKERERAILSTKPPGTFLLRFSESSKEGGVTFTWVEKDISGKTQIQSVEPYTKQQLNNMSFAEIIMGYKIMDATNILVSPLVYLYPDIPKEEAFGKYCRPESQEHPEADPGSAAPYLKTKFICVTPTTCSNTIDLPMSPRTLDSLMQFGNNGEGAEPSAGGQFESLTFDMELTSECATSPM
# Chain of Paired box protein Pax-6 (Homo sapiens) (P26367 whole entry, looked up): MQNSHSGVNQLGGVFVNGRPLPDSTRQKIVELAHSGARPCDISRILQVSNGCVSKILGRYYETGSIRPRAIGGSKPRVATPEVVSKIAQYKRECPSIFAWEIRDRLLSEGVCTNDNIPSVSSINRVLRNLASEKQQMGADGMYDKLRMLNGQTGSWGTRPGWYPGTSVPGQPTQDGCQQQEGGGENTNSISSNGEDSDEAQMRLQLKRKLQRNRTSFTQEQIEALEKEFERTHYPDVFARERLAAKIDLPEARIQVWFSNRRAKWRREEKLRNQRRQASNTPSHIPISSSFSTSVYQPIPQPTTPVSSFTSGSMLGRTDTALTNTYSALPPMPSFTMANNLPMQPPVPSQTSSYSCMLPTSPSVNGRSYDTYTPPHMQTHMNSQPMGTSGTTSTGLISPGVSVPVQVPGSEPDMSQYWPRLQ
# Chain of Transcription factor Sp1 (Homo sapiens) (P08047 whole entry, looked up): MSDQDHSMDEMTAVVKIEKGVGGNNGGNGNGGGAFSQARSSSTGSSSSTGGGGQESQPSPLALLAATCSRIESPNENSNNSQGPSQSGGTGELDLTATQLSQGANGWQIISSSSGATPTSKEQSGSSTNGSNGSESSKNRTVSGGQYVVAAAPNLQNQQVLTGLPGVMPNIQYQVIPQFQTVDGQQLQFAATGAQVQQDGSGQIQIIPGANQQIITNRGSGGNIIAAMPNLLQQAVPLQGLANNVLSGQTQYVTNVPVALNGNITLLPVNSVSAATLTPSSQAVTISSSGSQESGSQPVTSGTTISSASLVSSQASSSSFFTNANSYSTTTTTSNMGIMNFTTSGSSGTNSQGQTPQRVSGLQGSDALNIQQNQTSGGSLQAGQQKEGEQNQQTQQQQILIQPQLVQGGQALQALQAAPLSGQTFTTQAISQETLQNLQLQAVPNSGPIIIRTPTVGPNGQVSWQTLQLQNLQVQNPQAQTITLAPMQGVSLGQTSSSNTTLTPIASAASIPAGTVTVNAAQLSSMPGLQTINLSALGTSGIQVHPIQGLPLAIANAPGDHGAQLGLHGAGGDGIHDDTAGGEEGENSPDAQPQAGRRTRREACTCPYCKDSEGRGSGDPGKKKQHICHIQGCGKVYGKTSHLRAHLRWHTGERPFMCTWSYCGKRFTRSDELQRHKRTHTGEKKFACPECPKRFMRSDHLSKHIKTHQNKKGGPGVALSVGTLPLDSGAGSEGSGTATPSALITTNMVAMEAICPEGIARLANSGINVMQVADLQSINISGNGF
# Chain of Nuclear receptor subfamily 1 group I member 3 (Homo sapiens) (Q14994 whole entry, looked up, the tested form may be a part): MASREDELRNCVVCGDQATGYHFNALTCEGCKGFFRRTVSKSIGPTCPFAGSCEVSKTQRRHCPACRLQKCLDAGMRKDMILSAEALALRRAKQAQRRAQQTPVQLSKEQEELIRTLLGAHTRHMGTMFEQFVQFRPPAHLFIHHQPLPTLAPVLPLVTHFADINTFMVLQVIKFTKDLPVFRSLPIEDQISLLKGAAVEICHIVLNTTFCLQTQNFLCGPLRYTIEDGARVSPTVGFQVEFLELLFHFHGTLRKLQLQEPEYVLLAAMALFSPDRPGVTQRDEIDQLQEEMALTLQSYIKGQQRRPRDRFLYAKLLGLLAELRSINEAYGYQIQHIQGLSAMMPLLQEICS
# Chain of Estrogen-related receptor gamma (Homo sapiens) (P62508 whole entry, looked up, the tested form may be a part): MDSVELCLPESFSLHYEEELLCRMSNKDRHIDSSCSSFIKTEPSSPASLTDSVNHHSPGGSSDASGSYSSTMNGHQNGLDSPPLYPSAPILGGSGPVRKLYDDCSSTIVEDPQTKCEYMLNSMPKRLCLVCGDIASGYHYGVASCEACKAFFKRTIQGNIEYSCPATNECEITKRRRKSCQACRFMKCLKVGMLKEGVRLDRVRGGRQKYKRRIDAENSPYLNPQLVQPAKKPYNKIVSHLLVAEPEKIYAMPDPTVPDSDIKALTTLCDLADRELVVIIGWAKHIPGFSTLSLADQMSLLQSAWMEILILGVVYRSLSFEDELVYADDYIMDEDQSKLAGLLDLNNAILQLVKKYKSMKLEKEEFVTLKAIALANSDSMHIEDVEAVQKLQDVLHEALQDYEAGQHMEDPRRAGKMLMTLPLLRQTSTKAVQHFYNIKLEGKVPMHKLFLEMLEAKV
compound,measurement,setting,value
CCCCCCCCCCCCCCCC(=O)OCC,outcome,[1],inactive
same,AC50,[2],31.1 µM (active)
same,outcome,[3],inactive
same,outcome,[4],inactive
same,outcome,[5],inactive
same,outcome,[6],inactive
same,outcome,[7],inactive
same,outcome,[8],inactive
same,outcome,[9],inactive
same,outcome,[10],inactive
same,outcome,[11],inactive
same,outcome,[12],inactive
same,outcome,[13],inactive
same,outcome,[14],inactive
CCCCCCOC(=O)C(C)CC (stereo not given),outcome,[1],inactive
same,outcome,[2],inactive
same,outcome,[4],inactive
same,outcome,[15],inactive
same,outcome,[5],inactive
same,outcome,[6],inactive
same,outcome,[7],inactive
same,outcome,[8],inactive
same,outcome,[9],inactive
same,outcome,[16],inactive
same,outcome,[11],inactive
same,outcome,[12],inactive
same,outcome,[13],inactive
same,outcome,[14],inactive
same,outcome,[17],inactive
Nc1ccc(N=Nc2ccccc2)c(N)n1,outcome,[1],inactive
same,AC50,[18],100 µM (active)
same,AC50,[3],51.6 µM (active)
same,outcome,[4],inactive
same,outcome,[15],inactive
same,outcome,[5],inactive
same,outcome,[6],inactive
same,outcome,[7],inactive
same,outcome,[8],inactive
same,outcome,[9],inactive
same,outcome,[10],inactive
same,AC50,[19],68.9 µM (active)
same,outcome,[16],inactive
same,AC50,[11],27.8 µM (active)
same,AC50,[12],70.3 µM (active)
CCCCCCC(O)CO (stereo not given),outcome,[1],inactive
same,outcome,[2],inactive
same,outcome,[4],inactive
same,outcome,[15],inactive
same,outcome,[5],inactive
same,outcome,[6],inactive
same,outcome,[7],inactive
same,outcome,[8],inactive
same,outcome,[9],inactive
same,outcome,[10],inactive
same,outcome,[12],inactive
